From PubChem BioAssay (NCATS)
Results filed as inconclusive are left out. Where a call stands in place of a potency, no number is given. Activity calls are given as the source filed them. The call rests on the fitted dose curve; in most records, active means well fitted curve in the direction sought with a large enough effect; inconclusive means small, poorly fitted or top-dose-only effect, or another doubt; inactive means no such curve, though single readings can be large; an effect the other way counts as inactive or inconclusive.

Columns and labels:
[1] = qHTS profiling for inhibitors of Plasmodium falciparum (HB3) proliferation (AID 743324); details: Plasmodium falciparum HB3 blood-stage proliferation; at 28.7 µM (top of the series) unless noted
In short: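 P. falciparum HB3 grown in erythrocytes (0.3% parasitemia, 2.5% hematocrit final) with compound for 72 h at 37 C, 5% CO2. Parasite DNA detected by SYBR Green after saponin/triton lysis overnight; normalized to 0.29 uM artemisinin and DMSO.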

[2] = Identifying Small Molecule Inhibitors of Pancreatic Cancer Stem Cells (SN12C, Adherent) (AID 1259358);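 further: cell survival measured after 48 h of compound exposure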; further: potency means the concentration at half of the fitted maximal effect
In short: (§1)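 Monolayer and spheroid cultures are compared. Spheroids form over 14 days in stem cell medium on hydrogel-coated low-attachment plates, then are exposed to compound for 48 h before CellTiter-Glo luminescence.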

[3] = Identifying Small Molecule Inhibitors of Pancreatic Cancer Stem Cells (Panc1, Spheroid) (AID 1259359);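 further: potency means the concentration at half of the fitted maximal effect; compound exposure lasted 48 h before reading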
In short: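 Luminescent ATP readout (CellTiter-Glo) quantifies surviving cells after a 48 h drug incubation. Normalization uses DMSO wells as no inhibition and media-only wells as full inhibition; bortezomib served as positive control.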

[4] = Identifying Small Molecule Inhibitors of Pancreatic Cancer Stem Cells (SN12C, Spheroid) (AID 1259360); details: Potency: SN12C spheroid viability; further: potency means the concentration at half of the fitted maximal effect
In short: (§2)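 Pre-formed 14-day tumor spheroids or adherent cells dosed and incubated 48 h, 37C, 5% CO2. Viability assessed by CellTiter-Glo.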

[5] = Identifying Small Molecule Inhibitors of Pancreatic Cancer Stem Cells (Panc1, Adherent) (AID 1259362); details: Potency: viability; further: potency means the concentration at half of the fitted maximal effect
In short: as §2

[6] = P-glycoprotein substrates identified in KB-8-5-11 adenocarcinoma cell line, qHTS therapeutic library screen (AID 1346987); further: nearly all actives have a fitted effect of over 65% in size; further: potency means the concentration at half of the fitted maximal effect
In short: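 P-gp-mediated resistance screen: KB-8-5-11 cells treated 72 h with compounds in dose-response. CellTiter-Glo viability.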

[7] = Identifying Small Molecule Inhibitors of Pancreatic Cancer Stem Cells (A278, Adherent) (AID 1259361);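 further: viability read after 48 h compound exposure; nearly all actives have a fitted effect of over 35% in size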
In short: as §1

[8] = P-glycoprotein substrates identified in KB-3-1 adenocarcinoma cell line, qHTS therapeutic library screen (AID 1346986); further: nearly all actives have a fitted effect of over 60% in size
In short: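 Compounds were tested in dose-response against KB-3-1 and KB-8-5-11 cells at 37 degree C for 72 h, and viability was measured by luminescence. AC50 values came from curve fitting with class-based activity calls.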

[9] = Identifying Small Molecule Inhibitors of Pancreatic Cancer Stem Cells (A2780, Spheroid) (AID 1259357); details: Potency: A2780 spheroid viability;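 further: compound exposure lasted 48 h before the ATP luminescence read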; further: potency means the concentration at half of the fitted maximal effect
In short: as §2

**Q.** Which results are given for CN(NC(=O)CC(=O)NN(C)C(=S)c1ccccc1)C(=S)c1ccccc1?
**A.** remaining proliferation (% of control), lower = more inhibition [1]: 5.46%; Potency [2]: inactive; Potency [3]: 3.3 nM (active); Potency [4]: 743 nM (active); Potency [5]: inactive; Potency [6]: 51.7 nM (active)

**Q.** Which results are given for CCOc1cc2ncc(C#N)c(Nc3ccc(OCc4ccccn4)c(Cl)c3)c2cc1NC(=O)/C=C/CN(C)C?
**A.** remaining proliferation (% of control), lower = more inhibition [1]: -0.513%; Potency [2]: 418 nM (active); Potency [4]: 4690 nM (active); IC50 (viability decrease) [7]: 1180 nM (active); Potency [5]: 2640 nM (active)

**Q.** For CC1=C2C=C(CO)C(CO)CCC2(C)CCC1=O (stereo not given), which Potency [8] is on record?
**A.** The Potency was “inactive”.

**Q.** Which remaining proliferation (% of control), lower = more inhibition [1] does the source give for CNC1CCN(C(Cc2cccc(-c3ccncc3)c2)C(=O)c2sc3c(F)ccc(F)c3c2Cl)CC1 (stereo not given) here?
**A.** The remaining proliferation (% of control), lower = more inhibition was -0.323%.

**Q.** And the Potency [9]?
**A.** The Potency was “inactive”.

**Q.** And the Potency [2]?
**A.** The Potency was 26400 nM (active).

**Q.** With CN1C(=O)c2ccccc2-n2c(nc3ccccc3c2=O)[C@@]12O[C@H]2c1ccccc1 as the molecule, how does the Potency [8] read?
**A.** The Potency was “inactive”.

**Q.** Which Potency [8] does the source give for CC1(C)CCCC2(C)C(CO)C3CCC2C31 (stereo not given) here?
**A.** Its Potency is “inactive”.

**Q.** With O=C(NCC(=O)N1CC[C@H](NC2CCC(O)(c3ccc(-c4ncccn4)cn3)CC2)C1)c1cccc(C(F)(F)F)c1 (stereo not given in full) as the molecule, how does the Potency [8] read?
**A.** The Potency was “inactive”.

**Q.** What does the source list for COc1cc(/C=C/C(=O)OC2CC(C)=C(C(=O)O)/C2=C/CO[C@@H]2O[C@H](CO)[C@@H](O)[C@H](O)[C@H]2O)ccc1O (stereo not given in full)?
**A.** Potency [8]: inactive; Potency [6]: inactive

**Q.** Which Potency [8] does the source give for CC(=O)O[C@@H]1[C@H]2[C@@H](OC(=O)c3ccccc3)[C@@H](C)C[C@]2(O)[C@H](OC(C)=O)[C@@]2(C)[C@@H]3CC(C)(C)C(=O)[C@]3(OC(C)=O)C[C@@]12C here?
**A.** Its Potency is “inactive”.

**Q.** Which results are given for O=C(c1ccc(C#Cc2cccc(F)c2)cn1)N1CC2CC2C1 (stereo not given)?
**A.** Potency [8]: inactive; Potency [6]: inactive

**Q.** For O=C(CCO[C@@H]1O[C@H](CO)[C@@H](O)[C@H](O)[C@H]1O)c1ccc(O)cc1, which Potency [8] is on record?
**A.** Its Potency is “inactive”.

**Q.** And the Potency [6]?
**A.** Its Potency is “inactive”.

**Q.** With COc1ncc(-c2ccc3c(Nc4cc(Oc5cc(F)cc(F)c5)cc(C(=O)O)c4)c(S(=O)(=O)NC4CC4)cnc3c2)c(OC)n1 as the molecule, how does the Potency [8] read?
**A.** The Potency was “inactive”.

**Q.** What does the source list for O=c1cc(C2=CC=CC3Sc4ccccc4SC23)oc(N2CCOCC2)c1 (stereo not given)?
**A.** remaining proliferation (% of control), lower = more inhibition [1]: 76.5%; Potency [2]: inactive; Potency [4]: inactive; Potency [5]: inactive

**Q.** For NC(=O)c1cccc(-c2cc(O)cc(OC(=O)NC3CCCCC3)c2)c1, which Potency [8] is on record?
**A.** The Potency was “inactive”.

**Q.** Which remaining proliferation (% of control), lower = more inhibition [1] does the source give for CC[C@@H](C(=O)O)C1CC[C@H](C)C([C@@H](C)[C@H](O)[C@H](C)C(=O)[C@H](CC)C2O[C@]3(C=C[C@@H](O)[C@]4(CC[C@@](C)(C5CC[C@](O)(CC)[C@H](C)O5)O4)O3)[C@H](C)C[C@@H]2C)O1 (stereo not given in full) here?
**A.** The remaining proliferation (% of control), lower = more inhibition was -1.24%.

**Q.** What about the Potency [9] of the same molecule?
**A.** The Potency was 33.2 nM (active).

**Q.** And the Potency [3]?
**A.** Its Potency is 14800 nM (active).

**Q.** And the Potency [4]?
**A.** Its Potency is 1870 nM (active).

**Q.** What about the IC50 (viability decrease) [7] of the same molecule?
**A.** The IC50 (viability decrease) was 74.3 nM (active).

**Q.** What about the Potency [5] of the same molecule?
**A.** The Potency was 7430 nM (active).

**Q.** What does the source list for C[C@@H]1O[C@@H](O[C@H]2[C@H](O[C@H]3[C@H](O[C@H]4CC[C@@]5(C)C(CC[C@]6(C)C5CC=C5[C@@H]7CC(C)(C(=O)O)C[C@@H](O)[C@]7(C)CC[C@]56C)[C@@]4(C)CO)O[C@H](C(=O)O)[C@@H](O)[C@@H]3O)O[C@H](CO)[C@H](O)[C@@H]2O)[C@H](O)[C@H](O)[C@H]1O (stereo not given in full)?
**A.** outcome [8]: inactive [at 9.29 µM]; activity change, negative = cytotoxicity [6]: 7.09% [at 9.29 µM] (inactive)

**Q.** For COC1C2=C(COC2=O)C2(C)CCCC(C)(CO)C2C1OC(=O)c1ccccc1 (stereo not given), which Potency [8] is on record?
**A.** The Potency was “inactive”.

**Q.** And the Potency [6]?
**A.** The Potency was “inactive”.

**Q.** For OCC1=CC[C@@H]2C=CO[C@@H](O[C@@H]3O[C@H](CO)[C@@H](O)[C@H](O)[C@H]3O)[C@H]12, which Potency [8] is on record?
**A.** The Potency was “inactive”.

**Q.** And the Potency [6]?
**A.** Its Potency is “inactive”.

**Q.** Which results are given for CC(C)CC(=O)n1cc(C(N)=O)c(=O)cc1C(O)c1ccccc1 (stereo not given)?
**A.** Potency [8]: inactive; Potency [6]: inactive

**Q.** With C[C@@H]1O[C@@H](O[C@H]2[C@H](OC(=O)C34CCC5(C)C(=CCC6C7(C)CC(O)C(O[C@@H]8O[C@H](C(=O)O)[C@@H](O)[C@H](O)[C@H]8O)C(C)(C(=O)O)C7CCC65C)C3CC(C)(C)CC4O)O[C@H](C)[C@@H](O)[C@@H]2O)[C@H](O)[C@@H](O[C@@H]2OC[C@](O)(CO)[C@H]2O[C@@H]2O[C@H](CO)[C@@H](O)[C@H](O)[C@H]2O)[C@H]1O (stereo not given in full) as the molecule, how does the outcome [8] read?
**A.** Its outcome is “inactive [at 9.29 µM]”.

**Q.** What about the activity change, negative = cytotoxicity [6] of the same molecule?
**A.** The activity change, negative = cytotoxicity was 5.75% [at 9.29 µM] (inactive).

**Q.** Which results are given for CC1=CCC2C(C)(CO)CCCC2(C)C1CC12OC1C(O)C(CO)=CC2O (stereo not given)?
**A.** Potency [8]: inactive; Potency [6]: inactive

**Q.** For C/C=C/C1=CC2=C(CO1)C(=O)[C@](C)(O)[C@H](OC(=O)c1c(O)cc(OC)c(O)c1C)C2, which Potency [8] is on record?
**A.** Its Potency is “inactive”.

**Q.** And the Potency [6]?
**A.** The Potency was “inactive”.

**Q.** What does the source list for C[C@H]1[C@H](C)CC[C@]2(C(=O)O)CC[C@]3(C)C(=CC[C@@H]4[C@@]5(C)C[C@@H](O)[C@H](O)[C@@](C)(CO)[C@@H]5CC[C@]43C)[C@H]12?
**A.** Potency [8]: inactive; Potency [6]: inactive

**Q.** For COc1cc(C(C)=O)ccc1O[C@@H]1O[C@H](CO[C@@H]2O[C@@H](C)[C@H](O)[C@@H](O)[C@H]2O)[C@@H](O)[C@H](O)[C@H]1O, which Potency [8] is on record?
**A.** Its Potency is “inactive”.

**Q.** And the Potency [6]?
**A.** The Potency was “inactive”.
